Key:
Assay in all cases: PBM binding z-score (relative to random genomic background probes); higher = stronger binding; sequences stand for … in GC…GCGATTGACAGCGTAGAATGAAGG
[1] = test system: RARb homodimer (NR concentration 270 nM)
How it was run: (§1)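 Custom Agilent 4×180K protein-binding microarrays carried double-stranded probes. Their 34-nt variable regions held direct-repeat seeds, single-nucleotide variants, half-site ablations and random human genomic background sequences. Arrays were incubated 1 h with ligand-free nuclear receptor dimers in PBS pH 7.4, 2% milk, 0.02% Triton X-100, 1 mM DTT, 0.2 mg/mL BSA and 0.4 mg/ml salmon testes DNA. Antibodies against each partner (one per run) detected binding, and scanned fluorescence was regression-normalized. Binding z-scores use random background probes as reference.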

[2] = test system: RARg:RXRa (NR concentration 270 nM, RXRa partner concentration 90 nM)
How it was run: as §1

[3] = test system: RARg homodimer (NR concentration 270 nM)
How it was run: as §1

[4] = test system: RXRa DBDmut IVT, anti-RXR (DBD mutation: RXRa K156A/R161A, NR concentration 90 nM)
How it was run: as §1

[5] = test system: RXRa homodimer (NR concentration 180 nM)
How it was run: as §1

[6] = test system: THRa:RXRa (NR concentration 90 nM, RXRa partner concentration 90 nM)
How it was run: as §1

[7] = test system: THRa homodimer (NR concentration 90 nM)
How it was run: as §1

[8] = test system: VDR homodimer (NR concentration 270 nM)
How it was run: as §1

Sequence	PBM binding z-score [1]	PBM binding z-score [2]	PBM binding z-score [3]	PBM binding z-score [4]	PBM binding z-score [5]	PBM binding z-score [6]	PBM binding z-score [7]	PBM binding z-score [8]
GCTCGGAGGCCAAGGTCAGAGCTTTGTCCGTAGA	3.1	2.72	3.69	0.649	1.93	2.64	1.27	0.281
GCTGCTAGGTCAGGTTGGTGAGCTAACGGGTACG	2.33	2.37	3.34	0.361	1.05	1.76	0.218	0.0347
TAGCCTAGGTCACGCGGGCCAGTATAGTGTCGGC	3.49	5.13	5.55	0.633	4.2	3.74	1.61	0.563
TCATATAGGTAAAAGGTAAAAGTCGGTGTGGTAA	0.553	0.857	0.169	1.88	1.94	0.886	0.222	0.494
TCTTGCAGATCAACAGGAGGTTAAGAAAGATCGA	0.407	0.798	0.138	0.162	0.749	0.859	-0.241	-0.1
CGAACTAGGCCATCCAGGACAGTGAATACATTGA	0.41	0.517	0.851	0.537	0.302	1.57	0.93	0.275
TCTTGTAGATCAACAGGTTAAGAAAGCTGGCCAA	0.358	0.2	-0.172	0.696	0.726	0.203	-0.285	-0.285
CGTCCAAGGTCAGTGCTAGGTCAGTGAAAGCATT	4.72	6.51	6.07	2.72	4.15	3.98	2.41	2
CCTATTCGTTGACCATAAGGGCAACCGAAGCTCG	2.14	1.16	1.04	0.173	0.704	1.85	1.57	0.974
TCTTGTACATCAATAGAGGTTAAGAAAGTGCGCT	1.31	0.893	0.714	1.08	1.46	1.52	-0.338	-0.116
ATCTCTAGCTAAAGTTCAGTGAAAGATCGATAGA	2.45	1.76	2.45	0.982	1.11	0.511	-0.124	1.9
ACTATTAGTTGACTAAGGGCAACCGATACGACGC	1.55	0.953	1.33	0.698	0.794	1.72	0.967	0.874
ATATGTAGGTTAGCTGGGGTGATTCAGACTAGGC	1.08	0.84	0.761	0.484	0.872	4.14	1.26	0.601
ACTGTTAGTTGAGACGAGGGCAACCGATAGGTTG	1.26	0.764	1.13	0.337	0.451	2.63	0.349	0.808
CCTGCTAGGTAATGGTCAGCTAATCTACAGTATG	0.105	-0.00382	0.0688	-0.0204	-0.388	-0.173	-0.275	-0.364
TGAATGAGCTTAAAGATCAGGGAACGTGGCGTCG	-0.993	-0.123	-0.307	-1.41	0.0598	-0.475	-0.628	-0.391
CCTATTAGTTGACCATAAGGGCGACCGAAGCTCG	1.12	0.591	0.438	0.516	0.491	0.798	0.626	0.694
CCTTACGGGTCACTGACAGGTTATAGCTTTTGGA	3.45	5.62	4.37	1.64	4.7	2.82	0.24	0.718
CGAACGAGGGCATGAGTTGATAACAAATGCCGAT	0.641	1.37	1.59	2.64	1.05	1.19	-0.0778	1.48
ACTTACGGGTCAACGAGGATATAGCACGCGTATA	2.74	5.35	4.72	2.12	5.48	3.55	0.687	2.15
ATATGTAGGTTAGCTGGGGTCATTAAGACTAGGC	3.6	3.87	3.03	1.83	5.15	5.26	3	4.98
CCAAACAGGTGAGAAGGTAACTCAGCCTCGATTA	0.453	0.434	0.256	-0.0242	0.335	0.199	0.0192	-0.08
GCTGCTAGGTCAACTGATGGTCAGCTCAAGCTCG	3.67	5.5	5.38	1.62	2.96	3.09	1.25	0.00206
TCATATAGGTAAATGCTAGGTGAAAGTACGATCT	0.7	0.683	0.548	1.67	1.26	1.6	0.701	0.431
TCAGACAGGTGAAGGTAAATCAGGTACGCAGTCG	0.943	0.61	0.667	1.77	1.06	1.58	0.468	0.53
ACAGACAGGTGAGAGAAGGTAACTCAGCTGGACG	0.122	0.137	0.491	-0.484	0.333	1.69	-0.219	-0.636
CCAGACAGGTGAAAGGTAATTCAGTCTGGTACGC	0.45	1.04	0.643	-0.17	1.68	0.696	-0.243	-0.314
TCTTGTAGATCAATAGAGGTTAAGAGAGTGCGCT	1.02	0.864	0.443	0.589	1.46	2.56	-0.485	0.473

Reference: the supplement of paper PMC6555819
